Pf growth 48h = P. falciparum growth inhibition at 48 hours (one generation) | AID 504832 | P. falciparum luciferase growth in erythrocytes, 48 h | 310,000 compounds, 5.9% hits | Potency, µM (top dose mostly 28.7 µM), without a hit: at the highest dose activity change, negative = inhibition, actives largely listed as inhibitors; further: on the % scale 0 is the no-effect control and ±100 the full control effect
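Luminescence readout; reporter = integrated firefly luciferase in P. falciparum. RBC culture at 2% hematocrit, 0.1% parasitemia final, 37 C/5% CO2; decreased signal taken as growth inhibition.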
NS1 function inh = blocks influenza NS1 protein function; Potency, µM (series often up to 46.1 µM), for inactives: at the top dose activity, positive = more growth; 270,000 compounds, 0.4% hits; AID 2326; calls by dose curve; further: actives are rising curves; nearly all actives have a fitted effect of over 50% in size
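Recovery from NS1-induced slow growth read by OD600 in budding yeast switched to galactose assay medium (pH 6.0, -URA) at 1:100 dilution. Compound 23 nl per well; the matching strain lacking NS1 serves as control.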
AMA1-RON2 inh = inhibitors of Plasmodium falciparum AMA1-RON2 interaction | AlphaScreen AMA1-biotinylated RON2 peptide binding | Potency, µM (top dose mostly 58.2 µM), for the others: at the highest dose activity change, negative = inhibition, usual class: inhibitors | 360,000 compounds, 0.2% hits;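 further: 0% = vehicle wells and -100% = peptide control; nearly all actives have a fitted effect of over 45% in size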
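AMA1 (3D7) with his tag at 25 nM final met compounds first, then biotinylated RON2 peptide at 25 nM; detection used donor plus acceptor beads, 10 µg/mL apiece, read by AlphaScreen after 30 min at room temperature.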
SARS PLpro yeast = blocks SARS-CoV papain-like protease in a yeast assay. S. cerevisiae expressing SARS-CoV PLpro, growth rescue. Potency, µM (highest dose often 32.9 µM), for the others: at the top dose activity, positive = growth rescue, most hits filed as activators. 330,000 compounds, 0.19% hits. AID 485353; calls by dose curve; further: 0% is about no effect; nearly all actives have a fitted effect of over 55% in size
Pf growth 96h = P. falciparum growth inhibition at 96 hours; 320,000 compounds, 6.9% hits; Potency, µM (doses to about 28.7 µM), without a hit: at the top dose activity change, negative = inhibition, most hits filed as inhibitors; P. falciparum luciferase reporter growth, 96 h; further: on the % scale 0 is the no-effect control and ±100 the full control effect
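Delayed-death screen, second-generation endpoint: infected erythrocytes, 2% hematocrit, 0.05% parasitemia final; 96 hours at 37 C, 5% CO2; luciferase detection reagent; luminescence decrease equals reduced growth.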
HCV inh = blocks hepatitis C virus; Potency, µM (doses to about 41.8 µM), inactives show top-dose activity change, negative = inhibition, usual class: inhibitors; 340,000 compounds, 3.4% hits; Huh7.5.1 HCVcc-Cre infection, luciferase reporter, 44 h; further: on the % scale 0 is the no-effect control and ±100 the full control effect
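Antiviral activity was scored by luciferase reporter output from cells infected with HCVcc-Cre (~0.5 moi) in presence of compound, 44 h infection period, cells seeded 1,000/well 4 h prior.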
Starred values were filed as active, the others as inactive; u = inconclusive; x = no result shown; [ ] = another dose, or the depositor's remark. A selection: hits, their analogues and other compounds. The true share with any hit is near 12%. Unless noted, the call rests on the fitted dose curve; in most records, active means well fitted curve in the direction sought with a large enough effect; inconclusive means small, poorly fitted or top-dose-only effect, or another doubt; inactive means no such curve, though single readings can be large; an effect the other way counts as inactive or inconclusive. Potency means the concentration at half of the fitted maximal effect.

SMILES	Pf growth 48h	NS1 function inh	AMA1-RON2 inh	SARS PLpro yeast	Pf growth 96h	HCV inh
CC(C)C[C@H](NC(=O)C1CC(=O)N(c2ccc3c(c2)OCO3)C1)C(=O)NC1CCCCC1 (stereo not given in full)	u	-1%	0%	-3%	-41%	8%
CCCNC(=O)c1ccc(N2CCC3(CC2)CC(c2cccc(Br)c2)=NO3)c([N+](=O)[O-])c1	u	-31%	-6%	-6%	6.6µM*	u
C/C(=N/Nc1nc(-c2ccccc2F)nc2ccccc12)c1ccccc1O	u	1%	61%	0%	u	u
O=C1C=CC(O)(c2cc(=O)c3c(O)cc(O)cc3o2)C=C1	9.3µM*	u	9%	-7%	15µM*	u
COc1ccc(-c2cn3c(C)c(C(=O)N4CCCc5ccccc54)sc3n2)cc1	x	x	-26%	x	x	11µM*
CCC(CO)Oc1cc(NCc2ccc(Cl)cc2)c2ncn(C(C)C)c2c1 (stereo not given)	x	x	-13%	-1%	x	2.2µM*
COc1ccc(CCNC(=O)CCc2cn(C)c3ccccc23)c(OC)c1OC	12µM*	-5%	6%	1%	u	u
Oc1ccc(C[C@H]2NCCc3cc(O)c(O)cc32)cc1O	u	6%	2.5µM*	-3%	u	22%
COc1ccc(C2=CC(c3ccc(Cl)cc3)n3cnnc3N2)cc1OC (stereo not given)	10µM*	-64%	50%	-9%	x	-4%
CCN(c1cccc(C)c1)S(=O)(=O)c1ccc2c(c1)N(C(C)=O)CCS2	-17%	-9%	-5%	4%	9%	11µM*
CCOC(=O)C1CCCN(C(=O)c2ccc(S(=O)(=O)N3CCCC3)cc2)C1 (stereo not given)	-7%	x	19%	-5%	-3%	u
NC(=O)c1ccc[n+](CC(=O)c2ccc(F)cc2)c1	59%	10%	6%	0%	57%	15%
Cc1cc(C)c(S(=O)(=O)N2CCCCC2CCNC(=O)C(=O)NC2CC2)c(C)c1 (stereo not given)	9.3µM*	x	3%	2%	u	7%
CC(/C=C/c1ccc(Cl)o1)=C\C(=O)O	14%	-200%	5%	-4%	1.5µM*	12%
Cc1c(C(=O)NCc2ccco2)oc2c(F)cccc12	u	x	-2%	2%	-16%	-10%
COc1ccccc1S(=O)(=O)Nc1cc(C)nn1-c1ccc(C)cc1	2.6µM*	6%	3%	1%	u	11%
CC1CC(C)CN(C(=O)/C=C/c2ccc([N+](=O)[O-])s2)C1 (stereo not given)	-114%	x	-17%	-5%	9.3µM*	u
Cc1cc2ncn(C3CC(=O)N(Cc4ccc(N5CCCC5=O)cc4)C3=O)c2cc1C (stereo not given)	19%	-9%	1%	4%	8.3µM*	2%
CCCNC(=O)N[C@H]1C=C[C@H](CC(=O)OC)O[C@@H]1CO	x	x	3%	x	x	x
CCCC(=O)N1CCN(c2ccc(NC(=O)c3ccc(Br)o3)cc2)CC1	-30%	-8%	1%	-1%	x	-5%
Cn1c(=O)c2cc(NC(=S)NCc3ccccc3F)ccc2n1C	x	x	-6%	x	x	x
O=C1N(Cc2cccc(Cl)c2)C[C@@H]2C[C@@H](c3cccn3-c3cccnc3)N3CCC[C@@]123	9.3µM*	-4%	-13%	0%	18%	10µM*
COc1ccc(C2=NN(CC(=O)Nc3ccccc3C)C(=O)CC2)cc1	4.1µM*	-4%	13%	-3%	u	u
COc1ccc(Cn2ccnc2SCC(=O)Nc2ccc(F)cc2F)cc1	x	x	-13%	x	x	x
Cc1ccc(C)c(/C(O)=C2\C(=O)C(=O)N(CCCN3CCOCC3)C2c2cccnc2)c1 (stereo not given)	15%	10%	-8%	7%	1.9µM*	6%
